Results: the supplement of paper PMC10732440
± gives the standard deviation of the averaged measurements.

System: Caenorhabditis elegans N2 infected with Nematocida parisii ERTm1
Experiment: progeny production relative to DMSO uninfected control; higher = more progeny despite microsporidia infection (inhibition of infection with low host toxicity)
Settings: infection time 6 days
How it was run: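 Progeny production is reported as a percentage of spore-free vehicle wells and averaged across replicates. It was measured after bleach-synchronised wild-type C. elegans L1 larvae (100 per well) spent 6 days shaking at 21°C in K-medium with E. coli OP50, 15,000 N. parisii spores/μL and compound at 100 μM or 40 μM in 1% DMSO. Counting used Rose Bengal staining, flatbed scanning and WorMachine, and each compound and dose was tested three times.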

Row | SMILES | progeny production (40 µM) | progeny production (100 µM)
1 | CC[C@@H](CO)NCCN[C@@H](CC)CO | 4.98 ± 2.4% | 6.91 ± 5.6%
2 | Cc1c(OCC(F)(F)F)ccnc1C[S+]([O-])c1nc2ccccc2[nH]1 (stereo unspecified) | 6.74 ± 4.3% | 11 ± 6.1%
3 | CCCCOC(=O)Nc1cc2nc(C3CCCCC3)[nH]c2cc1N(CC)CC | 6.28 ± 3% | 13.5 ± 8.2%
4 | O=C(Nc1nnc(-c2ccc(Cl)cc2)o1)c1nc2ccccc2s1 | 8.93 ± 4.2% | 6.47 ± 3.5%
5 | COc1c(F)c(F)cc2c(=O)c(C(=O)O)cn(C3CC3)c12 | 6.01 ± 4.3% | 12.9 ± 4.6%
6 | CC(C)CCN1C(=O)C(C2=NS(=O)(=O)c3cc(NS(C)(=O)=O)ccc3N2)=C(O)[C@@H]2[C@H]3CC[C@H](C3)[C@@H]21 | 3.42 ± 3.9% | 9.92 ± 5.3%
7 | CCOC(=O)/C=C/[C@H](C[C@@H]1CCNC1=O)NC(=O)[C@H](CC)n1cccc(NC(=O)c2cc(C)on2)c1=O | 4.38 ± 3.6% | 8.98 ± 7.5%
8 | NC(=S)N/N=C/c1ncccc1N | 8.43 ± 4.5% | 18.8 ± 12%
9 | O=C(O)C[C@H]1CC[C@H](c2ccc(-c3ccc(Nc4ccc(C(F)(F)F)nc4)cn3)cc2)CC1 | 4.2 ± 3.2% | 10.5 ± 6.4%
10 | Oc1ccc(NCc2ccccc2OCc2ccccc2)cc1 | 5.72 ± 3.1% | 8.25 ± 6.3%
11 | Nc1cc(-c2nc3ccccc3[nH]2)n[nH]c1=O | 6.4 ± 6.5% | 10.7 ± 4.7%
12 | CN(Cc1ccc(C(C)(C)C)cc1)Cc1cccc2ccccc12 | 5.41 ± 2% | 17 ± 17%
13 | CN1c2ccc(Cl)cc2N(c2ccccc2)C(=O)c2cn(Cc3ccc(CN4CCOCC4)cc3)nc21 | 5.41 ± 0.76% | 6.28 ± 3%
14 | Cc1c[nH]c(=O)nc1NCc1ccccc1 | 7.05 ± 4.5% | 8.45 ± 2.8%
15 | Oc1c(C(Nc2nc3ccccc3s2)c2ccc(OC(F)F)cc2)ccc2cccnc12 (stereo unspecified) | 3.08 ± 0.27% | 9.48 ± 12%
16 | C[C@H](NC(CC(=O)c1ccccc1C(F)(F)F)C(=O)O)c1ccccc1 (stereo partly specified) | 8 ± 6.4% | 5.89 ± 3.9%
17 | COc1ccc2c(c1)cc(CNC(=O)c1cc3ccccc3o1)n2CC(=O)O | 3.92 ± 2.4% | 17.7 ± 17%
18 | CC(C)(C)NC(=O)N[C@H](C(=O)N1C[C@H]2[C@@H]([C@H]1C(=O)NC(CC1CCC1)C(=O)C(N)=O)C2(C)C)C(C)(C)C (stereo partly specified) | 3.73 ± 0.22% | 7.69 ± 4.1%
19 | COc1ccc(NS(=O)(=O)c2ccc(Cl)s2)cn1 | 4.12 ± 0.52% | 15 ± 3%

Row | SMILES | progeny production (40 µM) | progeny production (100 µM)
20 | Oc1c(C(Nc2ccccn2)c2ccccc2)ccc2cccnc12 (stereo unspecified) | 8.66 ± 7.6% | 9.12 ± 7.2%
21 | Nc1nc(NC2Cc3ccc(F)cc3C2)nc(N2CCCCC2)n1 (stereo unspecified) | 5.65 ± 3.6% | 6.63 ± 4.3%
22 | O=c1cc(OCc2ccccc2)ccn1Cc1ccccc1 | 5.55 ± 1.6% | 13.9 ± 13%
23 | CN1CCN(Cc2ccc(-c3cnc4[nH]cc(-c5ccc6[nH]ccc6c5)c4c3)cc2)CC1 | 9.2 ± 4.8% | 14.6 ± 5.6%
24 | COc1ccc(C[C@@H](C)[C@@H](C)Cc2ccc(OC)c(OC)c2)cc1OC | 3.86 ± 0.4% | 16 ± 4.1%
25 | O=C(Nc1ccccc1)N(Cc1cc(Br)ccc1O)c1ccc(F)cc1 | 3.85 ± 1% | 17.4 ± 13%
26 | O=C(NO)C1(CS(=O)(=O)c2ccc(Oc3ccc(Cl)cc3)cc2)CCOCC1 | 5.79 ± 0.11% | 7.72 ± 4.5%
27 | CCOC(=O)/C=C/[C@H](C[C@@H]1CCNC1=O)NC(=O)[C@@H](CC(=O)[C@@H](NC(=O)c1cc(C)on1)C(C)C)Cc1ccc(F)cc1 | 3.79 ± 1.2% | 8.56 ± 4.7%
28 | O=C(CC1Sc2ncnn2C1=O)Nc1ccc(Br)cc1 (stereo unspecified) | 6.82 ± 1.8% | 21.6 ± 10%
29 | NC[C@H]1O[C@H](O[C@H]2[C@H](O)[C@@H](O[C@H]3O[C@H](CO)[C@@H](O)[C@H](N)[C@H]3O)[C@H](N)C[C@@H]2N)[C@H](N)C[C@@H]1O | 6.6 ± 2.4% | 11.7 ± 16%
30 | O=C(O)CSc1cc(NS(=O)(=O)c2cccc3cccnc23)c2ccccc2c1O | 6.14 ± 2.5% | 14.5 ± 8.5%
31 | c1cc(CN2CCCNCCNCCCNCC2)ccc1CN1CCCNCCNCCCNCC1 | 2.33 ± 1% | 9.51 ± 8.6%
32 | CCOCc1nc2c(N)nc3ccccc3c2n1CC(C)(C)O | 3.75 ± 1.7% | 14.8 ± 5.8%
33 | COC1CC2CCC(C)C(O)(O2)C(=O)C(=O)N2CCCCC2C(=O)OC(C(C)CC2CCC(OCCO)C(OC)C2)CC(=O)C(C)/C=C(\C)C(O)C(OC)C(=O)C(C)CC(C)/C=C/C=C/C=C/1C (stereo unspecified) | 5.45 ± 2.7% | 9.56 ± 2.5%
34 | C[C@@H](NC(=O)c1cccc(-c2cnc(-c3cc4ccccc4cn3)[nH]2)c1)c1ccc(F)cc1 | 5.74 ± 3.9% | 8.24 ± 5.7%
35 | O=C(Nc1ncc(Cc2cccc3ccccc23)s1)C1CCCCC1 | 8.93 ± 0.69% | 13 ± 5.7%
36 | CC(C)Oc1ccc(-c2nc(-c3cccc4c3CC[C@@H]4NCCO)no2)cc1C#N | 3.24 ± 0.4% | 4.7 ± 2.8%
37 | CCc1oc2ccccc2c1C(=O)c1ccc(O)cc1 | 11.4 ± 2.5% | 16.8 ± 0.54%
38 | COc1cc(NC(=O)CN2C(=O)NC(c3ccccc3)(c3ccccc3)C2=O)cc(OC)c1 | 3.5 ± 1% | 15.8 ± 11%
